# Bioassay records: PubChem, several laboratories
# Sampled rows, rich in hits. Any-hit rate of the full collection: about 4.5%.
# Jurkat NFkB inh – inhibitors of induced NF-kB luciferase reporter, primary screen, TCR NF-kB activation inhibitor project, cell-based, luminescence, uHTS | hit rate 0.53% among 330,000 | AID 435003, 2010 | Jurkat, PMA/ionomycin-induced NF-kB luciferase reporter | inhibition, % at 4 µM; in the data active = inhibition above about 50%
# Mdm2-MdmX inh – inhibitors of human Mdm2-MdmX association, primary screen, cell-based, luminescence, split luciferase, SaOS-2, uHTS | Protein Mdm4 (Homo sapiens) + E3 ubiquitin-protein ligase Mdm2 (Homo sapiens), … | SaOS-2 split-luciferase Mdm2/MdmX complementation | inhibition, % at 8 µM | hit rate 3% among 330,000 | AID 485346, 2010;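 active = inhibition of at least 50% at 8 µM in the primary screen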
# 697 NFkB inh – inhibitors of PMA/ionomycin-induced NF-kB reporter, 697 cells, primary screen, B-cell NF-kB inhibitor project, cell-based, luminescence, uHTS; inhibition, % at 4 µM; hit rate 0.33% among 330,000; 697 B-cell NF-kB luciferase reporter, 16 h; in the data active = inhibition above about 35%
# Gli-Sufu block – Gli-Sufu pathway antagonists, primary screen, luciferase luminescence, Sufu-KO-LIGHT cells, uHTS. Sufu-KO-LIGHT fibroblasts, Gli luciferase reporter luminescence. inhibition, % at 5 µM. hit rate 0.74% among 340,000;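 active = inhibition above about 55%, limit read from the data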;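 note: 0% = DMSO-treated cells and 100% = wells with medium but no cells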
# CSC inhib – cancer stem cell viability inhibitors, primary screen, luminescence; hit rate 1.1% among 300,000; inhibition, % at 7.5 µM; cancer stem cell-like cells viability; AID 2717, 2010; in the data active = inhibition above about 75%; tested in HMLE shEcad cells
# Beta cell apopt – inhibitors of cytokine-induced beta cell apoptosis, primary screen, luminescence; protection from apoptosis, % (concentration not given with the values); INS-1E cytokine-induced death, ATP luminescence, 48 h; percent of positive-control rescue, neutral wells zero; AID 435005, 2010; hit rate 0.8% among 300,000;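 active = Every replicate reaches about 75%, or at least half do and their mean reaches it too, limit read from the data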;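 note: 0% = cytokine-treated negative control wells and 100% = positive control rescue; higher means more ATP so stronger rescue from cytokine killing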
# Mdm2-MdmX conf – Mdm2-MdmX complex disruptors, retested hits, confirmation, luminescence, single concentration | hit rate 55% among 10,000 | AID 489028, 2010 | Mdm2-MdmX binding, luminescent assay | inhibition, % at 8 µM | shares compounds with Mdm2-MdmX inh; in the data active = inhibition above about 40%
# FLuc counter – full-length luciferase signal inhibition, confirmation, counter-screen for Mdm2/MdmX interaction inhibitor project, cell-based, single concentration, SaOS-2; hit rate 77% among 6,200; shares compounds with Mdm2-MdmX inh; SaOS-2 full-length luciferase counterscreen, luminescence; inhibition, % at 8 µM;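 active = mean inhibition at 8 µM reaching about 37%, which flags the compound as non-specific, limit read from the data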;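 note: p53-null SaOS-2 cells with luciferase driven by a doxycycline-inducible promoter; compound on cells about two nights before reading with doxycycline added after day one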
# * hit, by the source's call; x = no result shown.
SMILES,Jurkat NFkB inh,Mdm2-MdmX inh,697 NFkB inh,Gli-Sufu block,CSC inhib,Beta cell apopt,Mdm2-MdmX conf,FLuc counter
COc1ccc2cc(C(=O)/C=C/c3cc(OC)c(O)c(OC)c3)ccc2c1,-1.7,0.1,-22.0,3.8,54.7,x,x,x
CN(C)CCCNc1cc(C(C)(C)C)nc2c(-c3ccc(Cl)cc3)cnn12,49.5,97.7*,2.4,-13.3,107.5*,20.6,71.7*,50.5*
COc1ccccc1N(CC(=O)N/N=C/c1c(O)ccc2ccccc12)S(C)(=O)=O,30.7,77.0*,-2.9,28.4,24.7,87.0*,77.2*,26.2
Cc1cc2c(=O)n(Cc3ccco3)c(SCC(=O)NCc3ccco3)nc2s1,6.4,16.0,-3.2,3.2,3.7,-4.1,x,x
Cc1cccc2c1ncc1c(=O)n(-c3ccccc3)[nH]c12,-69.6,-96.0,-42.5,-61.9,-9.0,3.4,x,x
CCOc1ccc(NC(=O)c2cc(OC)nc3ccccc23)cc1,38.7,62.9*,1.0,28.9,50.8,25.4,59.1*,71.4*
CCc1ccc(C2=NN(c3ccc(S(N)(=O)=O)cc3)C(c3ccc(F)cc3)C2)cc1 (stereo not given),-31.3,76.8*,-18.0,15.8,31.2,17.9,10.8,x
Cc1occc1-c1nnc(SCC(=O)c2c(N)n(Cc3ccccc3)c(=O)n(C)c2=O)n1C,2.5,-0.7,0.3,5.6,-8.7,-6.2,x,x
O=C(O)c1cccc(-n2nc(-c3ccc(Cl)c([N+](=O)[O-])c3)c3ccccc3c2=O)c1,-2.2,16.3,4.7,-7.3,x,4.2,x,x
CCN(c1ccc(NC(=O)c2ccc(Cl)nc2)cc1)C(C)C,29.8,34.0,-46.3,-14.7,7.1,25.5,x,x
COc1ccc(CNC(=O)C[C@H]2C[C@H](C(=O)N3CCCCC3)[C@@]3(CCc4ccccc4)c4[nH]c5ccc(Cl)cc5c4CCN3C2=O)cc1OC,x,55.1*,-10.6,-3.9,x,x,1.4,x
CCC(=O)N1CCc2cc(Br)c(S(=O)(=O)CCC(=O)NCCc3ccccc3)cc21,x,x,x,6.5,x,x,x,x
C/C(=N\NC(=S)Nc1ccc(F)cc1)c1ccc2c(c1)OCCO2,36.0,64.2*,-44.4,-12.4,75.7*,11.4,62.2*,56.5*
Cc1nc(Cc2nnc(SCC(=O)Nc3c(C)cccc3C)o2)cs1,4.1,-25.9,9.6,-6.0,x,-6.2,x,x
O=C(N/N=C/c1ccccc1O)C1CC(=O)N(c2ccc(F)cc2)C1 (stereo not given),7.9,51.8*,9.5,18.3,49.5,26.0,38.1,43.7*
CC(=O)Nc1ccc(S[C@@H](CCN2CC[C@H](C(C)(C)C)CCC2=O)c2ccccc2)cc1,4.8,12.0,19.6,-2.6,-1.6,-7.1,x,x
CCOc1ccccc1N1CCN(C(=O)c2c(-c3c(F)cccc3Cl)noc2C)CC1,-3.7,29.4,8.9,12.1,-19.1,5.1,x,x
COCCCNc1nc(N)c([N+](=O)[O-])c(Nc2ccccc2OC)n1,26.3,61.1*,-55.9,-13.7,10.4,-12.8,30.1,x
O=C(CCl)c1ccc2c(c1)CCN2C(=O)C1CC1,17.0,79.6*,12.9,x,51.1,-24.9,39.0,27.0
Cc1cc(NCCCN2CCOCC2)n2ncc(-c3ccc(Cl)cc3)c2n1,-103.8,65.1*,-87.0,-53.1,59.7,-4.4,62.3*,69.2*
Cc1cnn(-c2cc(N/N=C/c3ccc(F)cc3)ncn2)c1,-27.5,51.7*,-17.9,-3.5,-12.3,-5.5,42.4*,101.1*
COc1ccc(CNC(=O)CSc2nnc(-c3ccc(NC(C)=O)cc3)n2C)cc1,11.9,20.2,14.3,3.2,x,-2.0,x,x
O=C(N/N=C/c1ccc(F)cc1)c1ccccc1,-55.4,-21.7,-81.6,-70.7,1.5,0.7,x,x
Cc1ccccc1NC1=C/C(=N\S(=O)(=O)c2ccc(C(=O)O)cc2)c2ccccc2C1=O,-5.1,84.7*,-2.3,10.5,x,107.4*,21.6,x
Cc1cccc(OCC(=O)Nc2ccc3c(c2)nc(CCN2CCN(c4ccccn4)CC2)n3C)c1,9.1,31.2,-43.9,53.2,-0.8,10.8,x,x
SMILES,Jurkat NFkB inh,Mdm2-MdmX inh,697 NFkB inh,Gli-Sufu block,CSC inhib,Beta cell apopt,Mdm2-MdmX conf,FLuc counter
CC(NC(=O)[C@H](C)N1C(=O)N2CCc3c([nH]c4ccccc34)[C@@]2(C)C1=O)c1ccccc1 (stereo not given in full),15.3,28.4,8.2,8.1,-6.7,3.6,x,x
CC(=O)Nc1nnc(SCC(=O)Nc2ccc(N3CCOCC3)c(Cl)c2)s1,-9.9,59.1*,-16.3,6.1,12.6,0.6,1.2,x
COc1ccccc1NS(=O)(=O)c1cccc(-n2c(O)c(C=Nc3ccccc3C(=O)O)c3ccccc3c2=O)c1,22.4,53.8*,32.1,3.9,52.9,2.0,58.5*,70.3*
Cc1cccc(C(=O)NNC2=C(C(=O)C(F)(F)F)CCC2)c1O,6.4,61.8*,5.2,1.6,110.1*,48.5,5.8,x
Cc1nn2c(NCc3ccccn3)cc(C(C)(C)C)nc2c1-c1ccccc1,-19.1,62.4*,-14.7,-6.3,14.3,24.3,19.8,x
Cc1cc(C(=O)Nc2cccc(C(=O)O)c2)c(C)o1,-11.6,0.8,-16.7,-10.6,-6.9,-14.1,x,x
CCN(CC)C(=O)[C@H]1CC(CC(=O)NCCCOC)C(=O)N2CCc3c([nH]c4ccccc34)[C@]12C (stereo not given in full),5.9,-2.6,-6.9,1.5,x,-4.7,x,x
COCCN(C(=O)c1ccc(C)o1)c1c(N)n(CC(C)C)c(=O)[nH]c1=O,-4.7,22.7,20.6,-13.3,x,-5.1,x,x
Cc1cc(C)nc(OC(=O)c2c(Cl)cc(Cl)cc2Cl)n1,18.0,16.4,1.3,-0.5,9.6,-1.5,x,x
COc1cc(OC)c(C(=O)N/N=C/c2ccoc2)cc1OC,-11.5,6.8,13.0,-18.1,17.4,-1.5,x,x
C=CCOc1ccccc1CNCCNC(=O)c1nonc1N,-8.5,8.3,9.3,x,-2.6,3.7,x,x
c1ccc(-c2nnc(-c3ccccc3)o2)cc1,-114.3,-37.4,-130.5,-72.7,10.9,1.6,x,x
CC(NC(=O)Cc1ccsc1)c1ccc(Cl)cc1Cl (stereo not given),-26.6,26.1,-19.8,x,-4.1,-7.0,x,x
CCOC(=O)C1(CCc2ccccc2)CCN(Cc2c(O)cccc2OC)CC1,11.0,55.2*,-11.3,46.7,13.2,20.1,26.4,x
O=C(/C=C/c1ccco1)Nc1ccc(Oc2ccc(Cl)cc2)cc1,33.5,54.9*,-133.7,-2.5,2.3,25.1,59.6*,40.3*
